Screening results deposited in PubChem BioAssay by National Center for Advancing Translational Sciences (NCATS).
SW480 rerep: A quantitative high throughput screen for small molecules that induce DNA re-replication in SW480 colon adenocarcinoma cells; Potency, µM (top dose mostly 46.1 µM), usual class: activators; 340,000 tested, 1.8% active; SW480 DNA re-replication, Hoechst DNA content imaging, 48 h; also: nearly all actives have a fitted effect of over 55% in size
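Compounds, transferred as 23 nL by pin tool, were incubated with cells for 48 hr; DNA content per nucleus was then quantified by Hoechst staining and fluorescence plate imaging.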
IL1B secr inh: qHTS for Inhibitors of Inflammasome Signaling: IL-1-beta AlphaLISA Primary Screen | THP-1 LPS/ATP IL-1B secretion, AlphaLISA, 16 h; stronger effect = lower value | activity change, % at 57.5 µM | 360,000 tested, 4.7% active; in the data active = activity change below about -50%; inconclusive = mostly about -30% to -49%
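THP-1 cells pretreated 1 hr with compounds (up to 57.5 uM final), then stimulated with LPS (250 ng/mL final) plus ATP (1.25 mM final); secreted IL-1B measured by AlphaLISA after 16 hr, decreased signal indicating inhibition.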
KB-V1 cytotox: qHTS assay for MDR1-selective chemotherapeutics: Primary screen using the drug-selected MDR subline cells KB-V1 | AID 1347076, 2019 | 400,000 tested, 3.4% active | KB-V1 MDR cells viability, CellTiter-Glo, 72 h | Potency, µM (top dose mostly 46.1 µM), most hits filed as cytotoxic; also: nearly all actives have a fitted effect of over 60% in size
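KB-V1 cells (P-gp-expressing MDR subline of KB-3-1) in phenol-red-free DMEM with 10% FBS were exposed to library compounds over a concentration series for 72 h at 37 degrees C. Viability read by CellTiter-Glo luminescence; concentration-effect curves fitted after normalization.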
MCF10A rerep: A quantitative high throughput screen for small molecules that induce DNA re-replication in MCF 10a normal breast cells | MCF 10A DNA re-replication, Hoechst nuclear intensity, 48 h | Potency, µM (doses to about 46.1 µM), hits mostly activators | 350,000 tested, 2.9% active | AID 624296, 2012; also: nearly all actives have a fitted effect of over 50% in size
KB-3-1 tox: qHTS assay for MDR1-selective chemotherapeutics: Primary screen using the parental adenocarcinoma cell KB-3-1; 400,000 tested, 1.4% active; KB-3-1 viability, CellTiter-Glo ATP luminescence, 72 h; AID 1347075, 2019; Potency, µM (series often up to 46.1 µM), usual class: cytotoxic; also: nearly all actives have a fitted effect of over 60% in size
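Multi-concentration cytotoxicity screen in KB-3-1 cells grown in DMEM lacking phenol red with 10% FBS. After 72 h at 37 °C with compound, ATP-dependent luminescence was recorded.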
Each line names hits and unclear results; the compound was inactive in the other large screens; ! = a repeat was not active. The list is not random: actives were taken first. Their share in the collection is about 9.9%. Unless noted, calls follow the shape of the dose curve; as a rule, active = well fitted curve in the direction sought with a large enough effect; inconclusive = small, poorly fitted or top-dose-only effect, or another doubt; inactive = no such curve, though single readings can be large; an effect the other way counts as inactive or inconclusive.

O=C(CC1(O)C(=O)N(Cc2ccccc2)c2ccccc21)c1ccncc1 (stereo not drawn)	MCF10A rerep inconclusive, KB-3-1 tox inconclusive
O=[N+]([O-])c1ccc(O)c(/C=N/Nc2nc3ccccc3[nH]2)c1	KB-V1 cytotox inconclusive, MCF10A rerep 8.2µM, KB-3-1 tox inconclusive
OCCN1CCN(CCCN2c3ccccc3Sc3ccc(Cl)cc32)CC1	SW480 rerep inconclusive, KB-V1 cytotox inconclusive, MCF10A rerep 20.6µM!
O=c1c2cc(NC(=S)NCCCN3CCC(Cc4ccccc4)CC3)ccc2nc2n1CCCCC2	SW480 rerep inconclusive, IL1B secr inh -91, KB-V1 cytotox inconclusive, KB-3-1 tox 23µM
CCOC(=O)CCCc1ccc(/C(C)=N/NC(N)=S)cc1	KB-V1 cytotox 8.2µM, KB-3-1 tox inconclusive
CC1(C(=O)NS(=O)(=O)Cc2ccccc2C(F)(F)F)CCN1C(=O)c1ccco1 (stereo not drawn)	none (no result: SW480 rerep, MCF10A rerep)
CCOc1ccc(-c2nonc2NC(=O)c2oc3cc(Br)ccc3c2C)cc1	KB-V1 cytotox inconclusive, KB-3-1 tox 3.7µM (no result: SW480 rerep, IL1B secr inh, MCF10A rerep)
O=C(c1cc(Cl)cc(Cl)c1)N1CCC2CC1c1cc(N3CCCCC3)ccc12 (stereo not drawn)	none (no result: SW480 rerep, MCF10A rerep)
COC(=O)c1ccc(NC(=O)COc2ccc(N(C)S(=O)(=O)c3ccc(C)cc3)cc2)cc1	MCF10A rerep 18µM (no result: KB-V1 cytotox, KB-3-1 tox)
CC(=O)NC(C)c1cc(Cl)c2cccnc2c1O (stereo not drawn)	SW480 rerep inconclusive, MCF10A rerep 3.26µM (no result: IL1B secr inh)
CC(/C=N/N1CCN(c2ccccn2)CC1)=C\c1ccccc1	KB-V1 cytotox 20.6µM
CC(=O)NS(=O)(=O)c1ccc(NC(=O)[C@@H]2CCCN2S(=O)(=O)c2ccc(Cl)cc2)cc1	none
CCOC(=O)C1=C(C)NC(=S)NC1c1ccc(OCC(=O)N2CCCCC2)cc1 (stereo not drawn)	KB-3-1 tox inconclusive
Cn1nc(C(=O)NC2CCCC2)c2ccccc2c1=O	none
CC(=O)Nc1ccc(CNc2nc3cc(-c4ccc(F)cc4)sc3c(=O)n2C)cc1	none (no result: SW480 rerep, MCF10A rerep)
O=C(NCc1ccco1)c1ccccc1SCC(=O)N1CCCC1	none
Cc1cccc(C(=O)N[C@H](C(=O)OCC(=O)NC(=O)c2cccn2C)C(C)C)c1	none
Cc1cc(CNC(=O)COC(=O)Cn2[nH]c(=O)c3ccccc3c2=O)cc(C)c1O	none
Cc1[nH]c2ccccc2c1C(=O)CSC(=S)N(C)C1CCCCC1	none
CC1CCN(S(=O)(=O)c2cccc(C(=O)Nc3ccccc3)c2)CC1	IL1B secr inh -54.2, KB-V1 cytotox inconclusive, KB-3-1 tox inconclusive
Cc1ccc(NC(=O)CN2C(=O)COc3ccc(C)cc32)nc1	KB-V1 cytotox 15µM
COc1ccc(CCNc2ncnc3c2nnn3Cc2ccccc2)cc1OC	MCF10A rerep inconclusive
COc1ccc(Br)cc1CN1CCN(Cc2c[nH]c3ccccc23)CC1	SW480 rerep inconclusive, IL1B secr inh -74, KB-V1 cytotox inconclusive, MCF10A rerep inconclusive
O=C(Nc1cccc(Cl)c1)N1CCN(C/C=C/c2ccccc2)CC1	IL1B secr inh -51, KB-V1 cytotox inconclusive
COc1cccc(C(C(=O)Nc2ccc(F)cc2)N(C(=O)Cn2nnc3ccccc32)C2CC2)c1 (stereo not drawn)	SW480 rerep inconclusive, IL1B secr inh inconclusive, KB-V1 cytotox inconclusive
CCOC(=O)C1=C(C)Nc2ccccc2N=C1NC(=O)c1cc(C)on1	none
COc1ccc(C(O)P(=O)(OCCC(C)C)c2ccc(N(C)C)cc2)cc1 (stereo not drawn)	none
COc1cc(/C=N/Nc2nc3ccccc3s2)ccc1OC(=O)c1ccccc1F	SW480 rerep inconclusive, IL1B secr inh -71, KB-V1 cytotox inconclusive, MCF10A rerep 21µM, KB-3-1 tox inconclusive
Cc1nc2c(ccc3nc(NC(=O)c4ccc5c(c4)OCCO5)sc32)s1	SW480 rerep inconclusive, IL1B secr inh inconclusive, MCF10A rerep 2.31µM
COC(=O)/C=C/c1ccccc1S(=O)(=O)NC(C)C	none (no result: SW480 rerep, IL1B secr inh, MCF10A rerep)
CCOC(=O)C1CCN(C(=O)c2ccc(NS(=O)(=O)c3ccc(F)cc3C)cc2)CC1	IL1B secr inh -97.1
O=C(CCN1CCc2ccccc2C(c2ccccc2)C1)c1ccc2c(c1)OCCO2 (stereo not drawn)	SW480 rerep inconclusive, KB-V1 cytotox inconclusive, MCF10A rerep 5.2µM, KB-3-1 tox inconclusive
O=[N+]([O-])c1cc(C(F)(F)F)ccc1Sc1ccc2ccccc2n1	KB-V1 cytotox inconclusive
Cc1cc2cc(C)c3nnc(SCC(=O)NCc4ccc5c(c4)OCO5)n3c2cc1C	KB-V1 cytotox inconclusive
CCc1ccccc1NC(=O)CCn1nc(C)c2c(C)n(-c3ccccc3)nc2c1=O	none (no result: SW480 rerep, IL1B secr inh, MCF10A rerep)
Cc1cccc2cc(CN(CCCN(C)C)C(=S)NCCc3ccccc3)c(=O)[nH]c12	IL1B secr inh -50.8, KB-V1 cytotox inconclusive
O=C(CCc1ccccc1)c1nnc(-c2ccccc2)o1	IL1B secr inh -53
CCOC(=O)N1CCN(Cc2nc(N)nc(Nc3ccc(Oc4ccccc4)cc3)n2)CC1	KB-V1 cytotox 13µM, MCF10A rerep inconclusive
CC1(C)CN(c2ccccc2)C(=O)[C@H]1CC(=O)Nc1ccccc1	none (no result: SW480 rerep, MCF10A rerep)
COc1ccc(COC(=O)C2CCN(C(=O)c3ccc(Cl)cc3)CC2)cc1F	MCF10A rerep 14.6µM, KB-3-1 tox inconclusive
COCCOC(=O)c1[nH]c2c(c1C)C(=O)CC(c1cc(OC)ccc1OC)C2 (stereo not drawn)	SW480 rerep 13µM, KB-V1 cytotox inconclusive, MCF10A rerep inconclusive, KB-3-1 tox 8.2µM
c1ccc2sc(SSc3nc4ccccc4s3)nc2c1	none (no result: IL1B secr inh, KB-V1 cytotox, KB-3-1 tox)
O=C(N/N=C/c1ccsc1)c1cc(-c2ccncc2)nc2ccccc12	SW480 rerep 7.3µM, KB-V1 cytotox 8.2µM, MCF10A rerep 9.2µM, KB-3-1 tox 2.6µM
